# Assay outcomes (PubChem BioAssay)
# 12-hLO inh – blocks human 12-lipoxygenase activity; purified 12-hLO, xylenol orange hydroperoxide absorbance; AID 1452; P18054; 150,000 compounds, 0.12% hits; Potency, µM (series often up to 57.1 µM), for the others: at the top dose activity change, negative = inhibition, usual class: inhibitors; active = well fitted inhibition curve with a large enough effect; inconclusive = small, poorly fitted or top-dose-only effect; note: potency is the fitted concentration of half-maximal effect; nearly all actives have a fitted effect of over 55% in size
# Target sequence (P18054 whole entry, looked up): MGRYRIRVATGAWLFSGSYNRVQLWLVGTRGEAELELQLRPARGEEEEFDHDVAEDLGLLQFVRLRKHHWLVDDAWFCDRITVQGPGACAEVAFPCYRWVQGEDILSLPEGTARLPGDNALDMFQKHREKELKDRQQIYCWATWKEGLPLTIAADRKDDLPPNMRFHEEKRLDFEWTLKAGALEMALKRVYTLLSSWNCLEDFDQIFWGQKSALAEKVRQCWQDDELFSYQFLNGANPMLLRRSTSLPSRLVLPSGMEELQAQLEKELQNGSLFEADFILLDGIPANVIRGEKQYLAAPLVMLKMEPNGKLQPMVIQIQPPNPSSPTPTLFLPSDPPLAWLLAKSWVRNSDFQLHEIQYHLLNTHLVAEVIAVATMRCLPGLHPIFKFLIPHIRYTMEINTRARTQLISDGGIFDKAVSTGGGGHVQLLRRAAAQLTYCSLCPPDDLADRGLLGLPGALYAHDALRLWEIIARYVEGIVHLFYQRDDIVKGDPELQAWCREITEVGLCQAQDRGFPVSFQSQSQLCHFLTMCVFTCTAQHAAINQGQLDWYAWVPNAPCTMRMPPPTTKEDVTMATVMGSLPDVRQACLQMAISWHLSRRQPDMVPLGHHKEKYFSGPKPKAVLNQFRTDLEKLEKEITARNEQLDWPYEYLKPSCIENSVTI
#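 Xylenol orange chromogenic assay: hydroperoxide from 12hLO oxidises Fe(II), giving red-shifted Fe(III)-XO absorbance. Conditions: 150 nM enzyme, 40 uM arachidonic acid, 25 mM Hepes pH 7.0, 0.01% Triton X-100, 30 min, room temperature.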
# PNC assembly inh – blocks assembly of the perinucleolar compartment. PC3M PTB-GFP, PNC prevalence imaging, 16 h; hits give low values. activity change (PNC), negative = inhibition, % at 10 µM. 140,000 compounds, 3.1% hits. AID 2417;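 active = readout at or below -70, meaning at least 70% loss of cells showing the perinucleolar compartment, a nuclear body marking cancer cells; inconclusive = readout between -30 and a set limit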;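 note: plate controls were DMSO wells for no effect and camptothecin positive control wells for full effect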
#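 PC3M cells stably expressing PTB-GFP, 750–1000 cells/well, treated 16 h at 37 °C with compound (23 nl of library stock), in duplicate. After paraformaldehyde fixation and Hoechst stain, imaged at 20x; PNC prevalence scored by image analysis.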
# ALDH1A1 inh – inhibitors of human aldehyde dehydrogenase 1A1. P00352. Purified ALDH1A1, NADH fluorescence, propionaldehyde substrate. Potency, µM (top dose mostly 75.3 µM), without a hit: at the top dose activity, negative = inhibition, actives largely listed as inhibitors. 220,000 compounds, 7.3% hits. AID 1030;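 note: potency is the fitted concentration of half-maximal effect; plate controls were no enzyme wells and a reference inhibitor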
# HPGD block – HPGD (human) dehydrogenase inhibition; P15428; Potency, µM, for the others: top-dose activity change, negative = inhibition, hits mostly inhibitors; AID 894; 150,000 compounds, 4.3% hits; purified HPGD, NADH fluorescence kinetic, PGE2 substrate; note: potency is the fitted concentration of half-maximal effect
#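 20 nM HPGD preincubated 15 min at room temperature with compound in 50 mM Tris-HCl pH 8, 0.01% Tween 20. Started with 1 mM NAD+ and 30 uM prostaglandin E2; NADH fluorescence (360/450 nm) read 5 times over 30-s intervals, last minus first.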
# LMNA splice mod – modulators of lamin A splicing. 200,000 compounds, 0.01% hits. Potency, µM (titrated, usually from 46.1 µM), for inactives: at the top dose ratio change, negative = inhibition, most hits filed as inhibitors. HeLa LMNA splicing GFP/RFP minigene ratio, 48 h; active = well fitted inhibition curve with a large enough effect in the signal ratio, with a control signal flat, not every such curve was filed as active; inconclusive = small, poorly fitted or top-dose-only effect, or effect the other way, or a change in a side signal; the % refers to the signal ratio; note: potency is the fitted concentration of half-maximal effect
#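 S3 HeLa stable clones carrying a lamin A-EGFP splicing minigene plus DsRed2 were seeded at 600 cells/well in Opti-MEM with 2% FBS, pin-dosed and incubated 48 h at 37°C. Acumen cytometry (488 nm) gave the GFP/RFP total-intensity ratio.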
# The depositor's hits bear a star; ? = inconclusive; · = no result given; [ ] = dose if it differs, or a comment. The list is not random: actives were taken first. Their share in the collection is about 10%. Unless noted, calls come from the whole dose curve; as a rule, active = well fitted inhibition curve with a large enough effect (not every such curve was filed as active); inconclusive = small, poorly fitted or top-dose-only effect, or another doubt; inactive = no such curve, though single readings can be large or run the other way. Unless noted, % is set by controls: 0 for no effect and ±100 for the full control effect.
SMILES,12-hLO inh,PNC assembly inh,ALDH1A1 inh,HPGD block,LMNA splice mod
COCCN1C(=O)/C(=C/c2ccc(N3CCCC3)cc2)SC1=S,·,·,-6%,·,·
CCOC(=O)N1CCC(N2Cc3cccc(C(=O)Nc4ccc(CC)cc4)c3C2=O)CC1,0%,-108*,130%,-14%,-3%
CC(=O)N(Cc1c(C)nn(-c2ccccc2)c1Cl)c1ccc(Cl)cc1,-3%,?,-3%,-2%,6%
CCC(OC(=O)c1ccco1)C(=O)NCc1ccc(C)cc1 (centres undefined),-4%,36,-3%,28µM*,7%
Cc1ccc(NC(=O)c2sc(=S)n(-c3cc(C)ccc3F)c2N)cc1,·,·,13µM*,·,·
Nc1nc(-c2c[nH]c3ccccc23)cs1,-11%,4,7.9µM*,-21%,3%
CCOc1ccc(NC(=O)Cn2c(=O)cc(C)c3c(C)nn(-c4ccc(CC)cc4)c32)cc1,·,·,·,·,24%[46 µM]
CCN(CC)S(=O)(=O)c1cc(NS(=O)(=O)c2cccc(Cl)c2Cl)ccc1C,-4%,46,7.9µM*,6%,?
CCCCn1cnc2c(SC)ncnc21,2%[11.4 µM],·,-4%[13.5 µM],-10%,·
CC(=O)C1=C(O)C(=O)N(C2CCCCC2)C1c1ccccc1 (centres undefined),8%,-28,22µM*,-17%,-18%
Fc1ccc(N2CCN(Cc3cn[nH]c3-c3ccccc3)CC2)cc1,·,·,14µM*,·,·
Nc1nnc(SCc2ccccc2Cl)s1,-5%,20,0%,-7%,14%
CC1(C)[C@@H](CC(=O)O)CCC[C@@H]1CC(=O)O,0%[11.4 µM],·,1%[13.5 µM],-2%,·
NC(=O)c1cccc(N)c1,-3%[0.00818 µM],·,?,?,?
CCOc1cc(/C=N/NC(=O)CN2CCOCC2)ccc1OCc1ccccc1,-1%,0,-4%,-18%,-11%
O=C(NCc1ccccc1)c1cccc(COc2cc(Cl)ccc2Cl)c1,-4%,?,18%,-15%,-6%
CCCCC1(C)OC(=O)C(=Cc2c[nH]c3ccccc23)C(=O)O1 (centres undefined),·,·,-12%,·,·
S=c1nc[nH]c2c1sc1nc(-c3ccccc3)c3c(c12)CCCC3,-1%,-21,2.5µM*,-20%,-6%
CC(=O)Nc1ccc(S(=O)(=O)N(C2=NCC(C)S2)c2ccccc2)cc1 (centres undefined),-2%,280,13µM*,-16%,-10%
Cc1ccc(-n2c([C@@H]3C[C@H]3c3ccccc3)n[nH]c2=S)cc1,-5%,-7,?,?,-10%
O=C(c1cc(O)c(O)c([N+](=O)[O-])c1)c1ccccc1F,-30%,·,13µM*,14µM*,?
C1=C(c2ccccc2)Nc2ccccc2N=C1c1ccccc1,2%,?,-2%,-5%,?
CCNc1nc(SC(C)C(=O)OC)nc(N(C)C)n1 (centres undefined),·,·,7%,·,·
CC(=O)c1ccc(NC(=O)CSc2nccn2C2CCCC2)cc1,·,·,·,·,20%[46 µM]
Cc1ccc2cc(C=C(C#N)C#N)c(N3CCCCC3)nc2c1,-1%,-11,7.9µM*,-5%,-3%
SMILES,12-hLO inh,PNC assembly inh,ALDH1A1 inh,HPGD block,LMNA splice mod
C=CCc1ccc(OCC(O)COc2ccc(CC=C)cc2OC)c(OC)c1,6%,0,10µM*,-7%,?
Cc1ccc(S(=O)(=O)N(CCCO)CC(O)CON=C2c3ccccc3-c3ccccc32)cc1 (centres undefined),-5%,32,8.9µM*,-9%,-12%
Cc1ccc(NC(NC(=O)Cc2ccccc2)C(Cl)(Cl)Cl)cc1 (centres undefined),-2%,-111*,-8%,-17%,-10%
CC(=O)O[C@@H]1[C@@]2(C)O[C@H]2CC[C@]23O[C@H]2[C@H](OC3=O)C2=C(C)C(=O)O[C@@]21O,-2%,46,28µM*,1%,5%
Clc1ccc(-c2ccc(C=Nc3ccc(N4CCOCC4)cc3)o2)cc1,-15%,?,3.5µM*,-8%,-6%
COc1ccc(N2CCN(C(=O)CSc3nc4[nH]ncc4c(=O)n3-c3cccc4ccccc34)CC2)cc1,·,·,-13%,·,·
Cc1ccc(-c2cc(C(=O)NC3=NCCS3)c3cc(Br)ccc3n2)o1,5%,-17,0.11µM*,2.5µM*,?
CC(C)(C)c1ccc(OCC(=O)N/N=C/c2ccsc2)cc1,1%,?,7%,·,-10%
CCOC(=O)c1c(NC(=O)CCN2C(=O)c3ccccc3C2=O)sc(C(=O)OC(C)C)c1C,8%,7,10%,-25%,4%
COc1cc(/C=N/NC(=O)c2ccc(COc3cc(C)ccc3C(C)C)cc2)cc(OC)c1O,-3%,-1,-3%,-26%,?
